# Test results: the supplement of paper PMC8728848
# The sample as a whole holds a higher share of the strongest signals than the screen did.
# B1: GS14009A-pdi-495-27-495 (Parabacteroides distasonis) (protein)
# chain: FEEVNTDPDSPTDVPTTNLLAYSLYYTSYRLYDRWFAMDEPMTFCGYASKMTYIDESRYNFRTGVQDTNWEYLYRILNNLKDIEKRATFNETPNMLNVSKVMQVHLMQVATDRWRDVPYTDAAKMTDGILQPKYDKQEDIYPGLLATLKEAADGFADGGSDDLGEGDLLFGGDIEKWQRYCNSMRLRLAMRISEVSPALAKETVEEVMGNPTKYPIMESNDDNAFFWWIGTDPNYYEPMADGYRTRKTEYCAADVIVDHMNTREDPRRSSYFQPTKESVEAGEPKYVGYTIGAKANAVASKYSIWGARFFTDLAGFSPYMRVAEPWFCVAEASMLGWNTGISAEDAYNKAVTYSMEENSVSAEDIADYLANAGKFTNDKKQIYYEEWVAMFKQGMEGWSLYRRTGVPDNLYPAPGRPANYSNHNVPPFRSPYPDKERNLNNANCAPFDAEVVDNLWGKQMWWDTRTGVH
# Assays:
# Assay in all cases: glycan array binding signal (z-score within array); higher = stronger binding
# Conditions in all cases: glycan notation: IUPAC condensed, linker removed
# [1] = target: Fuc(a1-2)Gal(b1-3)GlcNAc(b1-2)Man(a1-3)[Fuc(a1-2)Gal(b1-3)GlcNAc(b1-2)Man(a1-6)]Man(b1-4)GlcNAc(b1-4)GlcNAc
# In short: (§1)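 Glycan array data were curated from 3228 arrays in the Consortium for Functional Glycomics database and kept only where the protein sequence was available. Glycan names were converted to IUPAC-condensed notation, and columns mapping to the same glycan were averaged. The binding signal is a within-array Z-score, averaged across arrays of the same protein sequence at different concentrations or buffers and across linkers. Negative Z-scores can be read as non-binding.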
# [2] = target: Fuc(a1-2)Gal(b1-3)GlcNAc(b1-3)[Fuc(a1-2)Gal(b1-3)GlcNAc(b1-6)]GalNAc
# In short: as §1
# [3] = target: Fuc(a1-2)[Gal(a1-3)]Gal(b1-3)GalNAc
# In short: as §1
# [4] = target: Fuc(a1-2)[Gal(a1-3)]Gal(b1-4)[Fuc(a1-3)]GlcNAc(b1-3)GalNAc
# In short: as §1
# [5] = target: Fuc(a1-2)[GalNAc(a1-3)]Gal(b1-4)GlcNAc(b1-2)Man(a1-3)[Fuc(a1-2)[GalNAc(a1-3)]Gal(b1-4)GlcNAc(b1-2)Man(a1-6)]Man(b1-4)GlcNAc(b1-4)[Fuc(a1-6)]GlcNAc
# In short: as §1
# [6] = target: Fuc(a1-2)[GalNAc(a1-4)]Gal(b1-4)GlcNAc
# In short: as §1
# [7] = target: Gal(a1-3)Gal(b1-3)GlcNAc(b1-6)GalNAc
# In short: as §1
# Gal(a1-3)Gal(b1-4)Glc = target: Gal(a1-3)Gal(b1-4)Glc
# In short: as §1
# [8] = target: Gal(a1-4)Gal(b1-3)GlcNAc(b1-2)Man(a1-3)[Gal(a1-4)Gal(b1-3)GlcNAc(b1-2)Man(a1-6)]Man(b1-4)GlcNAc(b1-4)GlcNAc
# In short: as §1
# [9] = target: Gal(a1-4)Gal(b1-4)GlcNAc(b1-2)Man(a1-3)[Gal(a1-4)Gal(b1-4)GlcNAc(b1-2)Man(a1-6)]Man(b1-4)GlcNAc(b1-4)GlcNAc
# In short: as §1
# [10] = target: Gal(b1-3)GalNAc(b1-4)Gal(b1-4)Glc
# In short: as §1
# [11] = target: Gal(b1-3)GlcNAc(b1-3)Gal(b1-4)GlcNAc(b1-2)Man(a1-3)[Gal(b1-3)GlcNAc(b1-3)Gal(b1-4)GlcNAc(b1-2)Man(a1-6)]Man(b1-4)GlcNAc(b1-4)GlcNAc
# In short: as §1
# [12] = target: Gal(b1-3)[Fuc(a1-4)]GlcNAc(b1-2)Man(a1-3)[Gal(b1-3)[Fuc(a1-4)]GlcNAc(b1-2)Man(a1-6)]Man(b1-4)GlcNAc(b1-4)[Fuc(a1-6)]GlcNAc
# In short: as §1
# [13] = target: Gal(b1-3)[Fuc(a1-4)]GlcNAc(b1-6)GalNAc
# In short: as §1
# [14] = target: Gal(b1-4)GlcNAc(b1-2)Man(a1-3)[GlcNAc(b1-4)][Gal(b1-4)GlcNAc(b1-2)Man(a1-6)]Man(b1-4)GlcNAc(b1-4)GlcNAc
# In short: as §1
# [15] = target: Gal(b1-4)GlcNAc(b1-3)Gal(b1-4)GlcNAc(b1-2)Man(a1-3)[Gal(b1-4)GlcNAc(b1-3)Gal(b1-4)GlcNAc(b1-2)Man(a1-6)]Man(b1-4)GlcNAc(b1-4)GlcNAc
# In short: as §1
# [16] = target: Gal(b1-4)GlcNAc(b1-3)Gal(b1-4)GlcNAc(b1-2)[Gal(b1-4)GlcNAc(b1-3)Gal(b1-4)GlcNAc(b1-6)]Man(a1-6)[Gal(b1-4)GlcNAc(b1-3)Gal(b1-4)GlcNAc(b1-2)Man(a1-3)]Man(b1-4)GlcNAc(b1-4)GlcNAc
# In short: as §1
# [17] = target: Gal(b1-4)GlcNAc(b1-3)Gal(b1-4)GlcNAc(b1-2)[Gal(b1-4)GlcNAc(b1-3)Gal(b1-4)GlcNAc(b1-6)]Man(a1-6)[Gal(b1-4)GlcNAc(b1-3)Gal(b1-4)GlcNAc(b1-2)Man(a1-3)]Man(b1-4)GlcNAc(b1-4)[Fuc(a1-6)]GlcNAc
# In short: as §1
# [18] = target: Gal(b1-4)GlcNAc(b1-3)Gal(b1-4)GlcNAc(b1-3)Gal(b1-4)GlcNAc(b1-3)Gal(b1-4)GlcNAc(b1-2)Man(a1-3)[Gal(b1-4)GlcNAc(b1-3)Gal(b1-4)GlcNAc(b1-3)Gal(b1-4)GlcNAc(b1-3)Gal(b1-4)GlcNAc(b1-2)Man(a1-6)]Man(b1-4)GlcNAc(b1-4)[Fuc(a1-6)]GlcNAc
# In short: as §1
# [19] = target: Gal(b1-4)GlcNAc(b1-3)Gal(b1-4)GlcNAc(b1-3)Gal(b1-4)GlcNAc(b1-3)Gal(b1-4)GlcNAc(b1-2)[Gal(b1-4)GlcNAc(b1-3)Gal(b1-4)GlcNAc(b1-3)Gal(b1-4)GlcNAc(b1-3)Gal(b1-4)GlcNAc(b1-6)]Man(a1-6)[Gal(b1-4)GlcNAc(b1-3)Gal(b1-4)GlcNAc(b1-3)Gal(b1-4)GlcNAc(b1-3)Gal(b1-4)GlcNAc(b1-2)Man(a1-3)]Man(b1-4)GlcNAc(b1-4)[Fuc(a1-6)]GlcNAc
# In short: as §1
# [20] = target: Gal(b1-4)GlcNAc(b1-3)Gal(b1-4)GlcNAc(b1-3)Gal(b1-4)GlcNAc(b1-3)Gal(b1-4)GlcNAc(b1-3)Gal(b1-4)GlcNAc(b1-2)[Gal(b1-4)GlcNAc(b1-3)Gal(b1-4)GlcNAc(b1-3)Gal(b1-4)GlcNAc(b1-3)Gal(b1-4)GlcNAc(b1-3)Gal(b1-4)GlcNAc(b1-6)]Man(a1-6)[Gal(b1-4)GlcNAc(b1-3)Gal(b1-4)GlcNAc(b1-3)Gal(b1-4)GlcNAc(b1-3)Gal(b1-4)GlcNAc(b1-3)Gal(b1-4)GlcNAc(b1-2)Man(a1-3)]Man(b1-4)GlcNAc(b1-4)[Fuc(a1-6)]GlcNAc
# In short: as §1
# [21] = target: Gal(b1-4)GlcNAc(b1-3)Gal(b1-4)GlcNAc(b1-3)[Gal(b1-4)GlcNAc(b1-3)Gal(b1-4)GlcNAc(b1-6)]GalNAc
# In short: as §1
# [22] = target: Gal(b1-4)GlcNAc(b1-3)Gal(b1-4)GlcNAc(b1-6)[Gal(b1-3)]GalNAc
# In short: as §1
# [23] = target: Gal3S(b1-3)[Fuc(a1-4)]GlcNAc
# In short: as §1
# [24] = target: GalNAc(b1-4)GlcNAc(b1-3)GalNAc(b1-4)GlcNAc
# In short: as §1
# [25] = target: Glc(a1-4)Glc(a1-4)Glc(a1-4)Glc
# In short: as §1
# GlcA(b1-6)Gal = target: GlcA(b1-6)Gal
# In short: as §1
# [26] = target: GlcNAc(a1-4)Gal(b1-4)GlcNAc(b1-3)Gal(b1-4)Glc
# In short: as §1
# [27] = target: GlcNAc(a1-4)Gal(b1-4)GlcNAc(b1-3)Gal(b1-4)[Fuc(a1-3)]GlcNAc(b1-3)Gal(b1-4)[Fuc(a1-3)]GlcNAc
# In short: as §1
# [28] = target: GlcNAc(b1-2)[GlcNAc(b1-6)]Man(a1-6)[GlcNAc(b1-2)Man(a1-3)]Man(b1-4)GlcNAc(b1-4)[Fuc(a1-6)]GlcNAc
# In short: as §1
binder,measurement,setting,value
B1,glycan array binding signal (z-score),[1],2.57
same,glycan array binding signal (z-score),[2],-0.336
same,glycan array binding signal (z-score),[3],0.023
same,glycan array binding signal (z-score),[4],-0.109
same,glycan array binding signal (z-score),[5],2.8
same,glycan array binding signal (z-score),[6],-0.532
same,glycan array binding signal (z-score),[7],-0.003
same,glycan array binding signal (z-score),Gal(a1-3)Gal(b1-4)Glc,-0.017
same,glycan array binding signal (z-score),[8],2.33
same,glycan array binding signal (z-score),[9],2.23
same,glycan array binding signal (z-score),[10],0.001
same,glycan array binding signal (z-score),[11],4.58
same,glycan array binding signal (z-score),[12],1.2
same,glycan array binding signal (z-score),[13],0.634
same,glycan array binding signal (z-score),[14],15.2
same,glycan array binding signal (z-score),[15],0.299
same,glycan array binding signal (z-score),[16],10.6
same,glycan array binding signal (z-score),[17],0.552
same,glycan array binding signal (z-score),[18],0.445
same,glycan array binding signal (z-score),[19],7.28
same,glycan array binding signal (z-score),[20],3.33
same,glycan array binding signal (z-score),[21],0.573
same,glycan array binding signal (z-score),[22],-0.044
same,glycan array binding signal (z-score),[23],0.01
same,glycan array binding signal (z-score),[24],-0.71
same,glycan array binding signal (z-score),[25],-0.358
same,glycan array binding signal (z-score),GlcA(b1-6)Gal,0.626
same,glycan array binding signal (z-score),[26],-0.147
same,glycan array binding signal (z-score),[27],1.93
same,glycan array binding signal (z-score),[28],-0.199
